For test [1], the target named is Tyrosine-protein kinase SYK (Homo sapiens) (UniProt P43405). Particulars: at 1 µM.
Test [2] addresses T1, Tyrosine-protein kinase Tec (Homo sapiens) (UniProt P42680).
T1 sequence (whole entry): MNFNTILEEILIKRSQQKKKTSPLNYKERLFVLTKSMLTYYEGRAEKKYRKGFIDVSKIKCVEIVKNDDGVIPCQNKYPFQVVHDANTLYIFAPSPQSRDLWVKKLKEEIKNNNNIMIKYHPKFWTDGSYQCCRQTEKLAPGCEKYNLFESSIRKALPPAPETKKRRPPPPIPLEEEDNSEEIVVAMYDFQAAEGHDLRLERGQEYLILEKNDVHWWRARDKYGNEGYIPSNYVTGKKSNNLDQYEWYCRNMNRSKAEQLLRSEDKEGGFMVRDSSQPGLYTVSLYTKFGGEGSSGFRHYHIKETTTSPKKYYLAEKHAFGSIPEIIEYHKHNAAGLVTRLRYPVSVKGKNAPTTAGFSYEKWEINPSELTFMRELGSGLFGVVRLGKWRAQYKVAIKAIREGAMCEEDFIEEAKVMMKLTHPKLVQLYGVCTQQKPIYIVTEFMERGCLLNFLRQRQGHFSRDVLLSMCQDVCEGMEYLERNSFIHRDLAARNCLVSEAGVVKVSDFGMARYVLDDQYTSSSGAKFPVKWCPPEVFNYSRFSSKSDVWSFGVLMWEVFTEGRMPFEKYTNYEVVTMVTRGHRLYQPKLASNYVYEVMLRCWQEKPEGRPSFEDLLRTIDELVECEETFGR
The following applies: at 0.1 µM.

Test [3] deals with T1, Tyrosine-protein kinase Tec (Homo sapiens). Particulars: at 1 µM.
Test [4] has as its target Angiopoietin-1 receptor (Homo sapiens) (UniProt Q02763). Particulars: at 0.1 µM.
Test [5] shares this target. Particulars: at 1 µM.
Test [6] deals with T2, Non-receptor tyrosine-protein kinase TNK1 (Homo sapiens) (UniProt Q13470).
T2 sequence (whole entry): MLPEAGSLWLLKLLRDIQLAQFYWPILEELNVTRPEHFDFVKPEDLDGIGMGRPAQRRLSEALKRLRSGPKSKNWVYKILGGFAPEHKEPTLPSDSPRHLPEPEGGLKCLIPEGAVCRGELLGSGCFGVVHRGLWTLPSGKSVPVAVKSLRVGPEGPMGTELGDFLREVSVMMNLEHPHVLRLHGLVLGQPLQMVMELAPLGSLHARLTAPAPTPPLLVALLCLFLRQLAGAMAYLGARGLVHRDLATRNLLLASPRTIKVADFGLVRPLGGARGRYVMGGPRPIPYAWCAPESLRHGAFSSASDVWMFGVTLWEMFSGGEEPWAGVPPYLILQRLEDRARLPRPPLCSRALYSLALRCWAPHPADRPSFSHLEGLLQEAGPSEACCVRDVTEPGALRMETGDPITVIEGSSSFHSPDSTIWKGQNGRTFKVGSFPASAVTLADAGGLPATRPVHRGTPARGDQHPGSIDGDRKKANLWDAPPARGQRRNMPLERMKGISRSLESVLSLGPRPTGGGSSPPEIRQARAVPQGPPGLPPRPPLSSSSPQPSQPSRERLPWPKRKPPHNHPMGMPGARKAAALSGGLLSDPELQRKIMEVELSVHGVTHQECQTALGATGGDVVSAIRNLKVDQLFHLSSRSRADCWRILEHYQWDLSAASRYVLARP
Particulars: at 0.1 µM.

The target of test [7] is T2, Non-receptor tyrosine-protein kinase TNK1 (Homo sapiens). The following applies: at 1 µM.
The target in test [8] is Activated CDC42 kinase 1 (Homo sapiens) (UniProt Q07912). The following applies: at 0.1 µM.
For test [9] the target is unchanged. Particulars: at 1 µM.
The target in test [10] is High affinity nerve growth factor receptor (Homo sapiens) (UniProt P04629). Particulars: at 0.1 µM.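 Note: each value is a mean of replicate percent inhibition readings against TRKA kinase.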

Experimental findings from ChEMBL document CHEMBL1961873, “Compounds: GSK PKIS; Assays: Nanosyn kinase panel” (2012) are described below.

The term inhibition denotes the relative decrease from the control value, in per cent.

Chain of High affinity nerve growth factor receptor (Homo sapiens) (P04629 33-796 limits assumed): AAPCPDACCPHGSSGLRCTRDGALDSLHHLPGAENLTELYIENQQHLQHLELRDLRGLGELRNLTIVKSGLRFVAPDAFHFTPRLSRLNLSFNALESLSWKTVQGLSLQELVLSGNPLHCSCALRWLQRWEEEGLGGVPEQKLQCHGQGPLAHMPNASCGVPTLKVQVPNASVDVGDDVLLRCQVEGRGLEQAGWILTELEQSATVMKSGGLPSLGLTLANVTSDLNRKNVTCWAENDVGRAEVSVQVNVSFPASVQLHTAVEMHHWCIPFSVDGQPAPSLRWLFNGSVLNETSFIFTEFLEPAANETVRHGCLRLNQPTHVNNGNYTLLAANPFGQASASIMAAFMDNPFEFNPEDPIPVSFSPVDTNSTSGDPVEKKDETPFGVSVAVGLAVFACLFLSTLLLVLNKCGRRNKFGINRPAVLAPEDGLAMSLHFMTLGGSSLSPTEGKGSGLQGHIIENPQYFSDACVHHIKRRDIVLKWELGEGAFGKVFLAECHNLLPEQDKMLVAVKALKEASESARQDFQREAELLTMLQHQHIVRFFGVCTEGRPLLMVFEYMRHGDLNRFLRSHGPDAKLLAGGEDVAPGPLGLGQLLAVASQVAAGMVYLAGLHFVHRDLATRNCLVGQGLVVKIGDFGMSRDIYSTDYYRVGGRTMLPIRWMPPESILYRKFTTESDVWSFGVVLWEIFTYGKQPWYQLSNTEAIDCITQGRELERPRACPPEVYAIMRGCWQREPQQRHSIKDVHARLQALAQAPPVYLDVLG
Chain of Angiopoietin-1 receptor (Homo sapiens) (Q02763 whole entry): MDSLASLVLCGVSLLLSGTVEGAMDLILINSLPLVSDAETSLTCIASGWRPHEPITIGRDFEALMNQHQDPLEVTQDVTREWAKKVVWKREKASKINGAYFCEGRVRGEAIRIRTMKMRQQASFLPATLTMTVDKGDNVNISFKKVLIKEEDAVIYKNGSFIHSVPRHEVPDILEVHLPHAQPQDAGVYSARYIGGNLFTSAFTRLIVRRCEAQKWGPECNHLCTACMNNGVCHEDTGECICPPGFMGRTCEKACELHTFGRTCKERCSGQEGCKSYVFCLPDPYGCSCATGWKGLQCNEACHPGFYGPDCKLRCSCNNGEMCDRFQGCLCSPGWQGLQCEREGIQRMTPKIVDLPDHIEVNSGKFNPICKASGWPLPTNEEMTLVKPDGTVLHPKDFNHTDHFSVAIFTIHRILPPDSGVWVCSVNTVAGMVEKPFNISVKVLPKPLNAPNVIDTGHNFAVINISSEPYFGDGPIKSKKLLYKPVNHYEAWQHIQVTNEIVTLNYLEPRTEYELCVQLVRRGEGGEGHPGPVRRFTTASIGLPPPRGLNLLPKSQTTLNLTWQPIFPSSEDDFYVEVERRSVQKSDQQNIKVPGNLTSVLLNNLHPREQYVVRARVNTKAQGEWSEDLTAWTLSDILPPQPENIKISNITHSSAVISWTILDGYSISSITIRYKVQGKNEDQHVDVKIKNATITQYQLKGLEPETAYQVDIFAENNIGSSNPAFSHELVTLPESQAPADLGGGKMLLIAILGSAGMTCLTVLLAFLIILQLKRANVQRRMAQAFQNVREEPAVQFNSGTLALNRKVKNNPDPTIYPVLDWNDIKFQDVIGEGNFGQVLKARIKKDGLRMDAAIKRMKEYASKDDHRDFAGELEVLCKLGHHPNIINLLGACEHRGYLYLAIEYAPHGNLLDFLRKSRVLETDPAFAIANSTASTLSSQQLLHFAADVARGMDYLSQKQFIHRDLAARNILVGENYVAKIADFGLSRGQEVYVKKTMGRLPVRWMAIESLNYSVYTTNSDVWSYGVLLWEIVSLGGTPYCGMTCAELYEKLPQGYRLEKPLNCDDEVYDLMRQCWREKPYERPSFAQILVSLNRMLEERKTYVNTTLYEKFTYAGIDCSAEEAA
Chain of Activated CDC42 kinase 1 (Homo sapiens) (Q07912 whole entry, looked up): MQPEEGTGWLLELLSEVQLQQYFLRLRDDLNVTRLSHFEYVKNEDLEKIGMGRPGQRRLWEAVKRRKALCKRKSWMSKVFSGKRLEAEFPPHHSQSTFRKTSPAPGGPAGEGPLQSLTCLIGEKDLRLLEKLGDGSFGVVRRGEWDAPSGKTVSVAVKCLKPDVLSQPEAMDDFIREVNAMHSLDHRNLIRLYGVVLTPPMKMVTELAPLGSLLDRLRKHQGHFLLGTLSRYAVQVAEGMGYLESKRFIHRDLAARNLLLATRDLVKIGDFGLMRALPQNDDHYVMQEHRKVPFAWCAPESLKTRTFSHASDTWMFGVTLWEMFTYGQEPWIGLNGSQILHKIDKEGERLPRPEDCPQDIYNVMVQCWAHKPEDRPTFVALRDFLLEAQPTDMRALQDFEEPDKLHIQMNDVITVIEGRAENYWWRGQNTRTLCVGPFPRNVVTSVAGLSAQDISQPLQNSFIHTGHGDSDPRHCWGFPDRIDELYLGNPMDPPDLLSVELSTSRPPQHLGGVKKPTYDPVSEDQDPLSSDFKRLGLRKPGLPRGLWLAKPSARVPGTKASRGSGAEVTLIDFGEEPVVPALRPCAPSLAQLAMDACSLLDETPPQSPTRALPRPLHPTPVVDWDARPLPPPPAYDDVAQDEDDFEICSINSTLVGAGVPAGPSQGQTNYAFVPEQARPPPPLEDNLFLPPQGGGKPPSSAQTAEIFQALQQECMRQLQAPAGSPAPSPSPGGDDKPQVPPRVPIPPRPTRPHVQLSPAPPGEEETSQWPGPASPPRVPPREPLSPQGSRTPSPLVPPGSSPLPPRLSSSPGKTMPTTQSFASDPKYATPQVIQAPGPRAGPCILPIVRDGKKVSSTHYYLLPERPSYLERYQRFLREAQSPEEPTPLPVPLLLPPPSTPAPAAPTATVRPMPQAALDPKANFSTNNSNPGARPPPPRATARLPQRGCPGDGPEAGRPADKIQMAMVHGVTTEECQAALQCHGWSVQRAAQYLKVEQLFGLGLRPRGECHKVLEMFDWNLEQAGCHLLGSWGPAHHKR

In the case of `CCn1c(-c2nonc2N)nc2c(C#CC(C)(C)O)nc(OC[C@H](N)c3ccccc3)cc21`, the inhibition in test [1] worked out at 4.13%; in test [2], 6.27%; in test [3], 3.05%; in test [4], 5.91%; in test [5], 6.74%; in test [6] it was 1.23%. Also, the inhibition in test [7] is -4.26%; in test [8], 0.7%; in test [9], 3.88%; in test [10] it was 0.42%.
For the molecule `CCn1cc(-c2ccnc3[nH]ccc23)c(-c2cccc(NC(=O)Nc3ccc(OCc4ccccc4)cc3)c2)n1`, the inhibition in test [1] was -2.75%; in test [2] it was -0.28%; in test [3], 0.98%; in [4] it was -0.17%; in test [5] it was 6.2%; in test [6] it was 1.05%. Besides, the inhibition in test [7] was 11.2%; in test [8] it was -0.68%; in test [9], 2.63%; in test [10], -1.48%.
For the molecule `Cc1ccc(O)cc1Nc1ccnc2cc(-c3ccccn3)ccc12`, the inhibition in test [1] was found to be 1.9%; in test [2], 46%; in test [3] it was 83.4%; in test [4], 7.91%; in [5], 48.2%; in test [6], 8.49%. For the same molecule, the inhibition was determined as 38.1% in test [7], 2.64% in test [8], 18% in test [9] and 4% in test [10].
For the molecule `COc1cccc(-c2c[nH]c3c(N/N=C/c4ccncc4)ncnc23)c1`, the inhibition turned out to be 4.79% in test [1]; 3.87% in [2]; 16.5% in [3]; 4.98% in test [4]; 27.5% in test [5]; 10% in [6]. In addition, the inhibition is 41.7% in test [7], 1.63% in test [8], 15.3% in [9] and 6.49% in [10].
As to `Nc1nc(-c2ccc(F)cc2)c(-c2ccc3ncccc3n2)s1`, the inhibition in [1] came to 0.4%; in test [2] it was 4.57%; in test [3], 6.46%; in [4] it was 1.26%; in [5], 4.32%; in [6], 4.65%. Besides, the inhibition was 6.8% in [7], 1.85% in [8], 3.57% in [9] and 4.1% in test [10].
Take `CCn1c(-c2nonc2N)nc2ccccc21`: the inhibition is 0.1% in [1]; 3.65% in test [2]; 7.35% in test [3]; 0.56% in test [4]; -0.01% in test [5]; 2.77% in test [6]. The inhibition came out at 4.19% in test [7], 1.12% in [8], 2.47% in test [9] and 3.39% in test [10].
For `c1ccc(COc2ccc(Nc3ncnc4ccc(-c5ccco5)cc34)cc2)cc1`, the inhibition is -0.46% in [1]; 1.31% in [2]; 3.25% in test [3]; 2.64% in test [4]; 3.4% in test [5]; 1.53% in [6]. Also, the inhibition in [7] was 5.09%; in test [8], -0.27%; in test [9], 0.03%; in test [10], -2.34%.
For `CS(=O)(=O)CCNCc1ccc(-c2ccc3ncnc(Nc4ccc(OCc5ccccc5)c(C(F)(F)F)c4)c3c2)o1`, the inhibition in test [1] was -5.62%; in [2], 0.36%; in test [3] it was 3.4%; in test [4] it was 0.1%; in test [5], 4.31%; in test [6], 1.84%. Besides, the inhibition in [7] amounted to 9.92%; in test [8], 0.97%; in test [9], 1.65%; in test [10], 2%.
For the molecule `O=C(O[C@H]1CN[C@H](C#Cc2cc3ncnc(Nc4ccc(Cc5ccccc5)cc4)c3s2)C1)N1CCOCC1`, the inhibition is -3.86% in test [1]; -0.07% in [2]; 4.05% in [3]; -0.43% in [4]; 2.3% in test [5]; 0.66% in [6]. The inhibition turned out to be 5.45% in test [7], 0.74% in test [8], 0.96% in test [9] and 1.4% in test [10].
Take `COC(=O)Nc1nc2ccc(Oc3ccc(NC(=O)Nc4cccc(Cl)c4)cc3)cc2[nH]1`: the inhibition in [1] is 0.56%; in test [2], -0.16%; in [3], 1.83%; in test [4], 17.1%; in test [5] it was 44.7%; in [6], 2.25%. In addition, the inhibition in test [7] is 7.76%; in test [8], 0.12%; in [9], -0.32%; in test [10], 15.6%.
With `CC(=O)Nc1cccc(C#Cc2cncnc2Nc2ccc(OCc3cccc(F)c3)c(Cl)c2)c1`, the inhibition in test [1] amounted to 0.71%; in [2] it was 5.52%; in test [3], 8.88%; in test [4] it was 1.44%; in test [5], 7.33%; in [6] it was 0.67%. Besides, the inhibition came out at 1.04% in [7], 1.8% in [8], 5.63% in test [9] and 0.89% in test [10].
On to `Nc1ncc(-c2cccc(S(N)(=O)=O)c2)c2scc(-c3ccc(F)c(Cl)c3)c12`, for which the inhibition in test [1] is -4.44%; in test [2], 25.8%; in test [3] it was 75.2%; in test [4] it was 2.99%; in test [5] it was 11.1%; in test [6], 6.81%. Moreover, the inhibition is 36% in [7], 5.03% in [8], 36.6% in test [9] and 1.33% in test [10].
Consider `COC(=O)Nc1nc2ccc(S(=O)(=O)c3ccc(NC(=O)Nc4cc(C(F)(F)F)ccc4F)cc3)cc2[nH]1`, for which the inhibition in test [1] is 0.05%; in [2], 3.65%; in test [3] it was 2.49%; in test [4], 5.47%; in test [5] it was 10.9%; in test [6], -0.2%. Besides, the inhibition in test [7] was -6.28%; in test [8] it was 0.69%; in [9] it was 0.6%; in [10] it was 1.94%.
For the molecule `COc1ccc2c(-c3ccnc(Nc4cccc(OC(F)(F)F)c4)n3)cnn2n1`, the inhibition in test [1] was -3.35%; in test [2], 6.32%; in test [3], 11.9%; in test [4] it was 1.4%; in test [5], 4.58%; in [6], 9.21%. The inhibition in test [7] was determined as 45%; in test [8], 1.32%; in test [9], 3.83%; in test [10], 4.63%.
With `CCc1nn2ncccc2c1-c1ccnc(NC2CC2)n1`, the inhibition is 2.4% in [1]; 3.41% in test [2]; 4.89% in [3]; 4.14% in test [4]; 6.65% in [5]; 1.41% in test [6]. In addition, the inhibition in test [7] came to 5.48%; in [8] it was 1.22%; in test [9], 2.89%; in test [10], 0.51%.
Consider `Fc1ccc(-c2nn3ccccc3c2-c2ccncc2)cc1`, for which the inhibition is 0.32% in [1]; 1.22% in test [2]; 2.64% in test [3]; 3.2% in test [4]; 4.76% in [5]; -0.64% in test [6]. Moreover, the inhibition in test [7] was found to be 0.91%; in test [8] it was 0.16%; in test [9] it was 0.87%; in [10], 2.3%.
As for `CCCN(CCS(C)(=O)=O)Cc1ccc(-c2ccc3ncnc(Nc4ccc(OCc5cccc(F)c5)c(Cl)c4)c3c2)o1`, the inhibition in test [1] stood at 1.17%; in test [2], 2.93%; in test [3] it was 4.68%; in test [4], 1.56%; in [5], 6.25%; in [6] it was 1.24%. The inhibition was determined as 12% in test [7], 0.32% in [8], 1.4% in test [9] and 2.55% in test [10].
